Reference: PubChem BioAssay (Tox21)
Records with an inconclusive call do not appear. Unmarked numbers belong to inactive results. Activity calls are given as the source filed them. Calls come from the whole dose curve; as a rule, active = well fitted cell-killing curve with a large enough effect in the repeat runs; inconclusive = weak or mixed curves, or effect the other way; inactive = flat fitted curve, though single readings scatter.

experiment: qHTS assay to identify small molecule antagonists of the retinoid acid receptor (RAR) signaling pathway - cell viability counter screen (AID 1159551); settings: C3RL4 cells viability, ATP luminescence (CellTiter-Glo), 6 h; series mostly up to 92.4 µM; activity change, negative = cytotoxicity: at the top concentration; note: nearly all actives have a fitted effect of over 35% in size
Excerpt: U.S. Tox21 Program National Center for Advancing Translational Sciences [NCATS] NIH Chemical Genomics Center [NCGC] U.S. Environmental Protection Agency [EPA] National Institutes of Environmental Health Sciences [NIEHS] National Toxicology Program [NTP] U.S. Food and Drug Administration [FDA] Tox21 Assay Overview: All-trans Retinoic acid (atRA) is the potent natural metabolite of retinol and plays an important role in normal embryonic development and maintenance of cellular phenotype in adult animals. atRA is the activating ligand for the retinoic acid receptors (RARs) which form heterodimers with retinoid X receptors (RXRs) on the retinoic acid response element (RARE). Through activation of the RAR/RXRs nuclear receptors, atRA regulates the transcription of a large number of protein-coding genes and regulatory RNAs. Intracellular levels of atRA are controlled by the retinol signaling pathway (RSP) that regulates the biosynthesis and catabolism of atRA to maintain physiological levels. Chemicals that interfere with the RSP can cause abnormal intracellular levels of atRA and therefore are potential developmental toxicants. To assess compounds for the potential adverse effect on embryonic development through interfering with retinol signaling, a cell-based RARE luciferase reporter gene assay was used. C3RL4 cell line (OARSA/CFSAN/FDA, Laurel, MD) was used to screen Tox21 10K compound library for identifying inhibitors of the RSP. Also cytotoxicity was assessed by determining the viability of cells based on the quantitation of ATP.
Tox21 Assay Protocol Summary: C3RL4 cells were seeded at 1,000/well in 4 uL of assay medium into white solid 1,536-well tissue culture plates (Greiner Bio-One North America Inc. Monroe, NC) using a Multidrop Combi (Thermo Scientific, Waltham, MA) dispenser. After incubation at 37 C and 5% CO2 for an overnight, 23 nL of compounds dissolved in DMSO, positive control or DMSO only were transferred by a Pintool station (Kalypsys, San Diego, CA). One ul of 1 uM (final concentration) of Retinol was added right after the compound addition by using a Flying Reagent Dispenser (FRD) (Aurora Discovery, San Diego, CA). After 6 hr incubation at 37 C and 5% CO2, 5 uL of CellTiter-Glo reagent (Promega Corporation, Madison, WI) was added to each assay plate using an FRD. Luminescence was quantified on a ViewLux plate reader (PerkinElmer, Waltham, MA) after 30 min incubation at room temperature.
% is set by controls: 0 for no effect and ±100 for the full control effect; potency is the fitted concentration of half-maximal effect.

SMILES	activity change, negative = cytotoxicity	Potency
CCCCNc1c(C(=O)OCC)c(C)nc2c1cnn2CC	-4.84% [at 42.5 µM]	
CCCN(CCc1cccs1)[C@H]1CCc2c(O)cccc2C1	-5.79% [at 42.5 µM]	
CC(C)CCOCCC(C)C	2.22%	
CC(=O)C=O	-0.634%	
O=c1cccc[nH]1	1.83%	
OCCCS	3%	
CNC(=O)c1cc(Oc2ccc(NC(=O)Nc3ccc(Cl)c(C(F)(F)F)c3)cc2)ccn1	-8.18% [at 42.5 µM]	
COc1nccnc1CC(C)C	3.45%	
C[C@@]12C(=O)OC(=O)[C@]1(C)C1CCC2O1		8.41 µM (active)
O=S(=O)(O)c1cc(S(=O)(=O)O)c2ccc3c(S(=O)(=O)O)cc(S(=O)(=O)O)c4ccc1c2c43	4.17% [at 19 µM]	
COc1cccc(O)c1	-0.456%	
CCC(=O)CC(C)CC (stereo not given)	0.29% [at 0.349 µM]	
CCc1cccc(C)c1	0.956%	
Cc1occc1SSc1ccoc1C	-9.06%	
CNCC[C@H](Oc1cccc2ccccc12)c1cccs1	-0.633% [at 42.5 µM]	
C/C=C/C=N/NC(=O)c1ccncc1	-0.302% [at 42.5 µM]	
CC1CNCC(C)O1 (stereo not given)	0.928%	
CCCCCCCC(=O)OCC	-2.85%	
CCC1CCCCC1	0.695%	
CC1(C)C(=O)N(Br)C(=O)N1Br	0.558%	

SMILES	activity change, negative = cytotoxicity	Potency
CCCCCCC(C)Nc1ccc(Nc2ccccc2)cc1 (stereo not given)	-11%	
Cn1cccc1	0.689%	
C[C@]12CC[C@H]3C(=CCc4cc(O)ccc43)[C@@H]1CCC2=O	0.124%	
COc1ccc(C#N)cc1	-1.85%	
Clc1ccc(C(c2ccccc2Cl)C(Cl)Cl)cc1 (stereo not given)	-9.27% [at 42.5 µM]	
COC(=O)C1=C(C)NC(C)=C(C(=O)OCCCN2CCC(c3ccccc3)(c3ccccc3)CC2)C1c1cccc([N+](=O)[O-])c1 (stereo not given)	-3.11% [at 42.5 µM]	
Cc1nc(Nc2ncc(C(=O)Nc3c(C)cccc3Cl)s2)cc(N2CCN(CCO)CC2)n1	-10.4% [at 42.5 µM]	
C=C1C(C)(C)[C@@]2(Cl)C(Cl)[C@]1(Cl)C(Cl)(Cl)C2(Cl)Cl (stereo not given in full)	-0.756%	
CCN(CC)CCCN(c1ccccc1)C1Cc2ccccc2C1	-0.84% [at 42.5 µM]	
CCC1(c2cnc[nH]2)Cc2ccccc2C1	0.638% [at 42.5 µM]	
CC1(C)COCN1	-0.146%	
CC1CCCCN1CCCOC(=O)c1ccc(OC2CCCCC2)cc1 (stereo not given)	-4.64% [at 42.5 µM]	
CCC(C)(C)c1cc(O)c(C(C)(C)CC)cc1O	-1.78%	
Cc1cn[nH]c1	-1.34% [at 42.5 µM]	
O=C1Nc2ccc(Cl)cc2[C@@](C#CC2CC2)(C(F)(F)F)O1	-5.45% [at 42.5 µM]	
O=C1OC(=O)c2cccc3cccc1c23	-0.692%	
O=C1c2c(O)ccc([N+](=O)[O-])c2C(=O)c2c([N+](=O)[O-])ccc(O)c21		48.1 µM (active)
c1cc[nH]c1	0.919%	
C=C/C=C/C=C/CCCCC	-3.82% [at 19 µM]	
NCCCCCCNCCCCCCN	4.27%	
